# Experimental data taken from paper PMC7862700, “An all-to-all approach to the identification of sequence-specific readers for epigenetic DNA modifications on cytosine”.
# What was measured:
# Test in all cases: DAPPL (digital affinity profiling via proximity ligation, sequencing); 10 mM Tris-HCl pH 7.5, 50 mM NaCl, 1 mM DTT, 4% glycerol, room temperature, 30 min; GST-TFs on glutathione beads, 16-mer random dsDNA library, 0.1% formaldehyde crosslink after washing; high values mean tight binding
# Conditions in all cases: protein: recombinant; tags: N-terminal GST; dsDNA, one strand shown
# FLI1 = biological target: T1, FLI1 (Homo sapiens, UniProt Q01543 1-452)
# T1 sequence: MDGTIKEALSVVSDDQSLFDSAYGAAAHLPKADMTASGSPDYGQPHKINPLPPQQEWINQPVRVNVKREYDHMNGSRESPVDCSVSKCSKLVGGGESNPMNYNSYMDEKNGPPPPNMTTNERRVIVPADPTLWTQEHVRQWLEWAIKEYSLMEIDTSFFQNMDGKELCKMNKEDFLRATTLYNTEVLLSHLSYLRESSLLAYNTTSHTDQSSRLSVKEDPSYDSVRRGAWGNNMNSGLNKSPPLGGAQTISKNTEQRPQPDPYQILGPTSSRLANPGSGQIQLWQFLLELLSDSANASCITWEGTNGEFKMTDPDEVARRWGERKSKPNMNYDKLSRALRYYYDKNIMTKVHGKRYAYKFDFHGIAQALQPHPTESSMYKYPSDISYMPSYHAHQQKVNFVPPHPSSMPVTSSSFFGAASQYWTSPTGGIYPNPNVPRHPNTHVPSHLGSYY
# In short: (§1)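 Pools were built from human transcription factors expressed in yeast as GST fusions, captured on glutathione beads and DNA-barcoded, along with a tag-only sample. Incubation with 200 nmole of a 16-mer random double-stranded DNA library lasted 30 min at room temperature in Tris/NaCl/DTT/glycerol buffer, and was followed by washing, 0.1% formaldehyde crosslinking, proximity ligation, PCR amplification and Illumina NextSeq500 sequencing. Binding signal is the quotient of each hexamer's read frequency for a factor and its frequency for the tag-only sample.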
# GABPA = biological target: T2, GABPA (Homo sapiens, UniProt Q06546 1-454)
# T2 sequence: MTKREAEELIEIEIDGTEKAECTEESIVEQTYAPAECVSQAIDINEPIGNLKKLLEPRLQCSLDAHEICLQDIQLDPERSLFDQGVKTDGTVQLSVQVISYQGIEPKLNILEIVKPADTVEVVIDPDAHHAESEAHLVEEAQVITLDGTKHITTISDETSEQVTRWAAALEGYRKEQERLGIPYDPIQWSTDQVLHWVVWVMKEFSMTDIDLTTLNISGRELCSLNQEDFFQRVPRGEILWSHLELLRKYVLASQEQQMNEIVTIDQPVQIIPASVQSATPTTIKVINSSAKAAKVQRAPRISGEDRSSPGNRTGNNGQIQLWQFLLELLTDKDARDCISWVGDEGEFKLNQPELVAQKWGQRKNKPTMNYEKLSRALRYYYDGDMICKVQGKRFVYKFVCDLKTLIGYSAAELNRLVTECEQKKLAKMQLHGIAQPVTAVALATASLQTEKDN
# In short: as §1
# ERG = biological target: T3, ERG (Homo sapiens, UniProt P11308 1-479)
# T3 sequence: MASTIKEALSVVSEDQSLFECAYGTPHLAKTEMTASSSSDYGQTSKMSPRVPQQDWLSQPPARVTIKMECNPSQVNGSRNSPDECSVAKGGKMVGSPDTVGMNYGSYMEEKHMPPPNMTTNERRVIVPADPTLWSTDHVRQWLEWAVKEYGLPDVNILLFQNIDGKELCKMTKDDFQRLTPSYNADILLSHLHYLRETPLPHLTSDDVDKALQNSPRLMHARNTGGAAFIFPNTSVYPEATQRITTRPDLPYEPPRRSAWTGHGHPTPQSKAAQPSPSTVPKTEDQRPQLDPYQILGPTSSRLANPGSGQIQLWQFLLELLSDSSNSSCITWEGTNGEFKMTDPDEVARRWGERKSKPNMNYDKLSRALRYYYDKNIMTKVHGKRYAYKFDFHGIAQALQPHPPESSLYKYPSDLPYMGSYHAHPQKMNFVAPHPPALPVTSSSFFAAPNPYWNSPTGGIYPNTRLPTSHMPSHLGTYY
# In short: as §1
# SPI1 = SPI1 (Homo sapiens, UniProt P17947 1-270)
# In short: as §1
# SPIB = SPIB (Homo sapiens, UniProt Q01892 1-262)
# Sequence of SPIB (Q01892 whole entry): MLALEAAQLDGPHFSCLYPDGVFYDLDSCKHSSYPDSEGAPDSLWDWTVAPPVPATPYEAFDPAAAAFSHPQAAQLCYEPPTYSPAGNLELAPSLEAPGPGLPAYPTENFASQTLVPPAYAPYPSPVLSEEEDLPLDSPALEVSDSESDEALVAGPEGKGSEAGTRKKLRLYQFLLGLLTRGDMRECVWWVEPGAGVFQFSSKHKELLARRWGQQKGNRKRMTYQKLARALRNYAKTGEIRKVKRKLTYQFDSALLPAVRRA
# In short: as §1
# ELK3 = biological target: T4, ELK3 (Homo sapiens, UniProt P41970 1-407)
# T4 sequence: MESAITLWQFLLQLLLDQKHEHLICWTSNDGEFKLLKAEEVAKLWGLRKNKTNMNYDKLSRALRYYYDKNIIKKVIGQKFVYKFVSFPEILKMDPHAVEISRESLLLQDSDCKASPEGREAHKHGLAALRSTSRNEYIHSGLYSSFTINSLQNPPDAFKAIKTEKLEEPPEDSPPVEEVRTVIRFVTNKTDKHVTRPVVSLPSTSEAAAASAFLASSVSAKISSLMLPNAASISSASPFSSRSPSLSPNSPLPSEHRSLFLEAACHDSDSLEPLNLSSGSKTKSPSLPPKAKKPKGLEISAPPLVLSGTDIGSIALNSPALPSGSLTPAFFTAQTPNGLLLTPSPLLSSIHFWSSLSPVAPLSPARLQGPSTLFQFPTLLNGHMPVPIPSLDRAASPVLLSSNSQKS
# In short: as §1
# ELF1 = ELF1 (Homo sapiens, UniProt P32519 1-619)
# Sequence of ELF1 (P32519 whole entry): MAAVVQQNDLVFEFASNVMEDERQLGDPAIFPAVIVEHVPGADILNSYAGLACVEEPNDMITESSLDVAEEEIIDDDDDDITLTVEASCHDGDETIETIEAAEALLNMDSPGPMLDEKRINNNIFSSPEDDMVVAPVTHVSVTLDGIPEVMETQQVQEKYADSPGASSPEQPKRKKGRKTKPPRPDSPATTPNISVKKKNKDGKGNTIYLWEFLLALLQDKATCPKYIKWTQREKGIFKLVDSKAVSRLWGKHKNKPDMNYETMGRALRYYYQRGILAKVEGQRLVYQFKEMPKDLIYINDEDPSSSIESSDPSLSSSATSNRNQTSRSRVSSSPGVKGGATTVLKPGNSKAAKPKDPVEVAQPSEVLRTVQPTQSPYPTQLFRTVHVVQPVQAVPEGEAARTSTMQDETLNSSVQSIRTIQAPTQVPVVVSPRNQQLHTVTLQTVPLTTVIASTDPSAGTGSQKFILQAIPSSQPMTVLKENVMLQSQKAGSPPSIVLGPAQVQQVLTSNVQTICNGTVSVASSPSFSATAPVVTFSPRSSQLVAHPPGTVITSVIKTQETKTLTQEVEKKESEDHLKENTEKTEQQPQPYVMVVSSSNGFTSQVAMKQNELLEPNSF
# In short: as §1
# EHF = biological target: T5, EHF (Homo sapiens, UniProt Q9NZC4 1-300)
# T5 sequence: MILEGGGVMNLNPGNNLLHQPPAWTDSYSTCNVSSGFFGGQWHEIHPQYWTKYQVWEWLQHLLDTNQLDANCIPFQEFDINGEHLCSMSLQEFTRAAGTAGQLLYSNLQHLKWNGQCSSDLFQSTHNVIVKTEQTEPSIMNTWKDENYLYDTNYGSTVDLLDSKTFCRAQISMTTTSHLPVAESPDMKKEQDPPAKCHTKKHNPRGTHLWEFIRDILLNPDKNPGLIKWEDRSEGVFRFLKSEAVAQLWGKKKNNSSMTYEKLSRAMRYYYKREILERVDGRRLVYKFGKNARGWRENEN
# In short: as §1
# ELK1 = biological target: T6, ELK1 (Homo sapiens, UniProt P19419 1-428)
# T6 sequence: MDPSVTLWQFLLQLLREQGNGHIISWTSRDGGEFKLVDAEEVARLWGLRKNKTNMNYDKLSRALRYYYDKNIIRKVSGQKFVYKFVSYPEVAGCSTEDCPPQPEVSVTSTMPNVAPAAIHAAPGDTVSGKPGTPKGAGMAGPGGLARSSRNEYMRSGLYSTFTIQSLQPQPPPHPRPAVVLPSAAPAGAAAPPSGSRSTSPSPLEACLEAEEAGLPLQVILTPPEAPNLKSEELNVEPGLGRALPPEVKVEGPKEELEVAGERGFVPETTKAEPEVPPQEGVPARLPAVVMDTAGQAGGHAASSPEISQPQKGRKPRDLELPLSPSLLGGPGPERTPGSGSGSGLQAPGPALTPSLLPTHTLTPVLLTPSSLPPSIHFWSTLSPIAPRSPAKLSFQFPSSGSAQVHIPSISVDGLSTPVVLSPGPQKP
# In short: as §1
Sequence,binding signal (FLI1),binding signal (GABPA),binding signal (ERG),binding signal (SPI1),binding signal (SPIB),binding signal (ELK3),binding signal (ELF1),binding signal (EHF),binding signal (ELK1)
GTTAAA,"1.03 fold enrichment (6-mer frequency, TF over GST control)","1.01 fold enrichment (6-mer frequency, TF over GST control)","1.03 fold enrichment (6-mer frequency, TF over GST control)","1.08 fold enrichment (6-mer frequency, TF over GST control)","1.07 fold enrichment (6-mer frequency, TF over GST control)","1.01 fold enrichment (6-mer frequency, TF over GST control)",,,
ATGCTG,"1.09 fold enrichment (6-mer frequency, TF over GST control)","1.07 fold enrichment (6-mer frequency, TF over GST control)",,"1.07 fold enrichment (6-mer frequency, TF over GST control)","1.05 fold enrichment (6-mer frequency, TF over GST control)",,"1.13 fold enrichment (6-mer frequency, TF over GST control)","1.22 fold enrichment (6-mer frequency, TF over GST control)",
CGAAAT,"1.05 fold enrichment (6-mer frequency, TF over GST control)",,"1.02 fold enrichment (6-mer frequency, TF over GST control)","1.09 fold enrichment (6-mer frequency, TF over GST control)","1.07 fold enrichment (6-mer frequency, TF over GST control)",,"1.01 fold enrichment (6-mer frequency, TF over GST control)","1.07 fold enrichment (6-mer frequency, TF over GST control)",
GTGGCT,"1.23 fold enrichment (6-mer frequency, TF over GST control)","1.27 fold enrichment (6-mer frequency, TF over GST control)","1.19 fold enrichment (6-mer frequency, TF over GST control)","1.3 fold enrichment (6-mer frequency, TF over GST control)","1.18 fold enrichment (6-mer frequency, TF over GST control)",,"1.11 fold enrichment (6-mer frequency, TF over GST control)","1.22 fold enrichment (6-mer frequency, TF over GST control)",
TACTGG,"1.08 fold enrichment (6-mer frequency, TF over GST control)","1.19 fold enrichment (6-mer frequency, TF over GST control)","1.13 fold enrichment (6-mer frequency, TF over GST control)","1.08 fold enrichment (6-mer frequency, TF over GST control)","1.05 fold enrichment (6-mer frequency, TF over GST control)","1.07 fold enrichment (6-mer frequency, TF over GST control)","1.13 fold enrichment (6-mer frequency, TF over GST control)",,
ACATCG,"1.03 fold enrichment (6-mer frequency, TF over GST control)",,,"1.03 fold enrichment (6-mer frequency, TF over GST control)","1.1 fold enrichment (6-mer frequency, TF over GST control)","1.09 fold enrichment (6-mer frequency, TF over GST control)","1.06 fold enrichment (6-mer frequency, TF over GST control)","1.15 fold enrichment (6-mer frequency, TF over GST control)","1.01 fold enrichment (6-mer frequency, TF over GST control)"
CTGTAA,"1.06 fold enrichment (6-mer frequency, TF over GST control)","1.07 fold enrichment (6-mer frequency, TF over GST control)",,"1.11 fold enrichment (6-mer frequency, TF over GST control)","1.04 fold enrichment (6-mer frequency, TF over GST control)","1.24 fold enrichment (6-mer frequency, TF over GST control)","1.12 fold enrichment (6-mer frequency, TF over GST control)","1.09 fold enrichment (6-mer frequency, TF over GST control)",
AGGGCT,"1.03 fold enrichment (6-mer frequency, TF over GST control)","1.05 fold enrichment (6-mer frequency, TF over GST control)","1.07 fold enrichment (6-mer frequency, TF over GST control)",,,"1.08 fold enrichment (6-mer frequency, TF over GST control)","1.01 fold enrichment (6-mer frequency, TF over GST control)","1.04 fold enrichment (6-mer frequency, TF over GST control)",
GAAAAC,"1.04 fold enrichment (6-mer frequency, TF over GST control)","1.05 fold enrichment (6-mer frequency, TF over GST control)","1.09 fold enrichment (6-mer frequency, TF over GST control)","1.07 fold enrichment (6-mer frequency, TF over GST control)","1 fold enrichment (6-mer frequency, TF over GST control)",,"1.06 fold enrichment (6-mer frequency, TF over GST control)","1.09 fold enrichment (6-mer frequency, TF over GST control)",
